Laboratory results published in PubChem BioAssay.

Tested on: not listed separately
Assay: binders of probe aFGF10 on microarray, primary screen, stem cell growth factor project, biochemical, small-molecule microarray, fluorescence 635/667 (AID 1071);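 also: score merges 667 nm spot intensity and signal to noise from triplicate slides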
Settings: higher = more signal

Structure (SMILES) | composite z-score
CO[C@H]1COC(=O)CC=C[C@H](C)[C@@H](OC)COC(=O)CC=C[C@@H]1C | 0.227
C=CCNC(=O)[C@H]1[C@@H]2C(=O)O[C@@H](c3ccccc3)[C@@H](c3ccccc3)N2[C@@H](c2ccccc2OCCO)[C@]12C(=O)N(C(=O)OCCOC)c1ccc(C#CCC(C(=O)OC)C(=O)OC)cc12 | 0.408
CCc1cccc(NC(=O)O[C@H]2[C@H](OC(=O)Nc3ccccc3)[C@@H](OC(=O)Nc3ccccc3)[C@@H](OC)O[C@@H]2CO)c1 | 1.17
O=C1O[C@@H](c2ccccc2)[C@@H](c2ccccc2)N2[C@@H](c3ccccc3OCCO)[C@]3(C(=O)Nc4ccc(C#CC5=CCCCC5)cc43)[C@@H](C(=O)O)[C@H]12 | 0.627
O=C1C[C@@](C(=O)NCCN2CCOCC2)(c2ccc([N+](=O)[O-])cc2)[C@@H](c2ccc(CO)cc2)N1C1CCCCC1 | 0.26
C[C@H]1NC(=O)[C@@H](C)NC(=O)[C@@]23C(=O)N[C@@H](Cc4ccccc4)C2[C@H](C)[C@@]2(C)O[C@H]2C3/C=C/C/C=C\CNC1=O (some centres not stated) | -0.167
CCC#CCN(Cc1ccccc1Br)[C@H](/C=C/c1ccccc1)[C@@H](O)Cc1ccccc1 | -0.61
C=C(COC)/C(=C/C[C@@H](OC(C)=O)c1cccc(OCCO)c1)c1cc(C(=O)OC)ccc1OC | 0.396
O=C/C=C/c1ccccc1Cl | -0.0502
Cc1ccc(S(=O)(=O)c2cc3oc2CC[C@@H](CO)NC(=O)N(C)Cc2cn(nn2)C[C@H](Cc2ccccc2)NC3=O)cc1 | 0.175
O=C1O[C@H](c2ccccc2)[C@H](c2ccccc2)N2[C@H]1[C@@H](C(=O)Nc1nc3ccccc3s1)[C@]1(C(=O)Nc3ccc(C#CC4=CCCCC4)cc31)[C@H]2c1ccccc1OCCO | 0.552
C=CCC1=C[C@H]2[C@H]([C@@H]3C=C[C@]2(CC=C)C(=O)[C@]32CO2)[C@@]2(CO2)C1=O | 0.612
CC(C)N1CC=CC23O[C@@H]4/C=C\CCCOC(=O)C4[C@H]2C(=O)N(CCO)[C@@H]3C1=O (some centres not stated) | -0.958
C=CCC(OC(C)=O)[C@@H]1[C@@H](N(Cc2cc3ccccc3o2)C(=O)Cc2ccc(F)cc2)c2cc(OCCCO)ccc2N1C(=O)c1ccc(-c2ccccc2)cc1 (some centres not stated) | -0.263
C=CCc1cccc([C@H]2N[C@H](C(=O)O)CC[C@@H]2C)c1 | 0.502
CCOC(=O)C[C@H]1[C@H](OC(=O)Cc2ccc3c(c2)OCO3)[C@@H](NC(=O)c2ccc3ccccc3c2)c2cc(OCCCO)ccc2N1C(=O)Cc1ccc(OC)cc1 | 0.546

Target: Neurogenic locus notch homolog protein 2 (Homo sapiens) (UniProt Q04721)
Sequence (Q04721 whole entry, looked up): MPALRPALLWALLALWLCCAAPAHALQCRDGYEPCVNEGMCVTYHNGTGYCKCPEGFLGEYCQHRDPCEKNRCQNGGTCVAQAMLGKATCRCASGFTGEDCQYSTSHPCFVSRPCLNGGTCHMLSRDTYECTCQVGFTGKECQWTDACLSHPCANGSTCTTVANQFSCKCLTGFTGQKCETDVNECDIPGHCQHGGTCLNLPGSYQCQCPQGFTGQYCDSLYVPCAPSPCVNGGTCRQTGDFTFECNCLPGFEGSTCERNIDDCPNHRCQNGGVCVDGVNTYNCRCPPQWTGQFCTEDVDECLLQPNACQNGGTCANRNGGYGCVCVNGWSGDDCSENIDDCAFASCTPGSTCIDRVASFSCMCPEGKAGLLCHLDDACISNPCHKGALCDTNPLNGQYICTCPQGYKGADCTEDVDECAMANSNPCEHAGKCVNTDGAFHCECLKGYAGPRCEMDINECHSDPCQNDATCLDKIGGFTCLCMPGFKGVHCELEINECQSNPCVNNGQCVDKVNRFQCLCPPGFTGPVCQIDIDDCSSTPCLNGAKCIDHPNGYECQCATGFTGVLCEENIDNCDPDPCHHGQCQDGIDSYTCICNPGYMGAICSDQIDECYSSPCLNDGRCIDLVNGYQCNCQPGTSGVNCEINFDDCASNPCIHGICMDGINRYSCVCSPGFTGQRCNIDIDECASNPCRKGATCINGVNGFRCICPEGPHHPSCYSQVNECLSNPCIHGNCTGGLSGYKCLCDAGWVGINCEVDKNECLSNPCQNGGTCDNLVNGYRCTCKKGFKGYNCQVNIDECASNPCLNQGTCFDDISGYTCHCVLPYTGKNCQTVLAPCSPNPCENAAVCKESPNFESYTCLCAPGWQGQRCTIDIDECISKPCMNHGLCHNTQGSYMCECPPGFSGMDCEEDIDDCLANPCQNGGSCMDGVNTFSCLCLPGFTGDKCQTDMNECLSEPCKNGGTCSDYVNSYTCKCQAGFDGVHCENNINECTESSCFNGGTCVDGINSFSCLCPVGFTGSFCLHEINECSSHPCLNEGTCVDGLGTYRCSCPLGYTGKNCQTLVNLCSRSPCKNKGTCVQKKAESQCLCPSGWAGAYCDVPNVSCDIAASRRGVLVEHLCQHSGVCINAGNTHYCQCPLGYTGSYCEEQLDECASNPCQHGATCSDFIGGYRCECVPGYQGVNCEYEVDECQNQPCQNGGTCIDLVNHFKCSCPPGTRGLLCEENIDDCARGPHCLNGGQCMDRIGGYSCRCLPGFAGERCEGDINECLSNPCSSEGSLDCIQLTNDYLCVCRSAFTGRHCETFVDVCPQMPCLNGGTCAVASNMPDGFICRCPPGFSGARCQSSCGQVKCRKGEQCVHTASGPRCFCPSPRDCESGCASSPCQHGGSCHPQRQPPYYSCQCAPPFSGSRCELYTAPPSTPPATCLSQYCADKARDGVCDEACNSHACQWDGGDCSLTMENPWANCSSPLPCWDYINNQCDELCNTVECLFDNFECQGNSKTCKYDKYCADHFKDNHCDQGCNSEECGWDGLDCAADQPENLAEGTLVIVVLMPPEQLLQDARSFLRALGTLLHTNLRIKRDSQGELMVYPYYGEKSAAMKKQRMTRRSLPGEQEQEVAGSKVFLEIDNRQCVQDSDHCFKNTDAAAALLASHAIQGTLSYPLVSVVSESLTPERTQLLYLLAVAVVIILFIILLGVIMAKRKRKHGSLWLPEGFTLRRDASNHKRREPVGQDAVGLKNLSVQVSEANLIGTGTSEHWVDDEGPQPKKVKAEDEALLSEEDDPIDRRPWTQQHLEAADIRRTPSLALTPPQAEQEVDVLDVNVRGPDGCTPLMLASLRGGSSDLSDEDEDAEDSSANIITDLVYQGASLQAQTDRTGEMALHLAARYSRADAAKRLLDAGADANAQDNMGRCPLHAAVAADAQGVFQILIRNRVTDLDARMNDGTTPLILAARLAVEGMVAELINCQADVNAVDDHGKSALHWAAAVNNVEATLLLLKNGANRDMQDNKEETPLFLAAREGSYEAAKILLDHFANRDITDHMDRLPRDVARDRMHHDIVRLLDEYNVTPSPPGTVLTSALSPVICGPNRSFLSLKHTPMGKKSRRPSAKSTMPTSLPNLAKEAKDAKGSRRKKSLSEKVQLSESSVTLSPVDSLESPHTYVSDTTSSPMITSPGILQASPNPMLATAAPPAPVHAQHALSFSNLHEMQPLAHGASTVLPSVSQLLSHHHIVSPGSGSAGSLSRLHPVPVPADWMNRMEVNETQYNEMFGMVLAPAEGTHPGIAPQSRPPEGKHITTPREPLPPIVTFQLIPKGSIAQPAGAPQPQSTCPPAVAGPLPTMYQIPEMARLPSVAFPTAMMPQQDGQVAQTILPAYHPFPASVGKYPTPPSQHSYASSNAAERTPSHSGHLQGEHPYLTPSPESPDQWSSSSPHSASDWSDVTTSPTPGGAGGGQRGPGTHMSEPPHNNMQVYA
Assay: Notch2 binders on small-molecule microarrays, primary screen, biochemical, small-molecule microarray, 635 nm fluorescence, stem cell growth factors (AID 1073)
Settings: Notch2 binding, higher = more signal

Structure (SMILES) | composite z-score
Cc1ccc(S(=O)(=O)N2[C@@H](c3ccccc3)C(C(=O)O)=CC[C@H]2c2ccccc2)cc1 | 1.44
CC[C@H]1C2=C3C(CC[C@H]4C(OC)OC[C@](C)([C@@H]34)N(C(=O)OC(C)(C)C)C2)C(CO)C1CO (some centres not stated) | 1.65
C=CCN1C(=O)[C@@]2(O[C@@H](CCn3cc([C@H](O)c4ccccc4)nn3)[C@H]([Si](C)(C)c3ccc(OC)cc3)[C@H]2C)c2cc(N3CCOC3=O)ccc21 | -0.261
CO[C@@H]1COC(=O)CC=C[C@@H](C)[C@H](OC)COC(=O)CC=C[C@H]1C | -0.541
CCCC[C@H]1OB(O)C[C@H]2C1=C(COC)C[C@H]1C(=O)N(Cc3ccccc3)C(=O)[C@H]12 | 0.908
C=CC[C@@]1(C(=O)N2CCOCC2)N=C(c2ccc(OCCCO)cc2)O[C@@H]1c1ccccc1 | 0.369
COc1ccc([Si](C)(C)[C@@H]2[C@@H](CCO)O[C@]3(C(=O)N(Cc4ccc(NC(=O)[C@H](C)O)cc4)c4ccccc43)[C@H]2C)cc1 | 0.684
COc1ccc([Si](C)(C)[C@H]2[C@H](CC(=O)N(CCO)Cc3ccccc3)O[C@@]3(C(=O)N(C)c4ccccc43)[C@@H]2C)cc1 | -0.0546
NC(=O)[C@H]1[C@@H]2C(=O)O[C@@H](c3ccccc3)[C@@H](c3ccccc3)N2[C@@H](c2ccc(O)cc2)[C@]12C(=O)Nc1ccc(C#CCCO)cc12 | -0.982
CO[C@H]1O[C@H](CO)[C@@H](OC(=O)Nc2ccc3c(c2)OCO3)[C@H](OC(=O)Nc2ccccc2)[C@@H]1OC(=O)Nc1ccccc1 | -0.0622
CC(C)(C)OC(=O)CC[C@@]1(C(=O)NCc2ccccc2)N=C(c2ccc(OCCCO)cc2)O[C@@H]1c1ccccc1 | 1.24
C[C@@H]1CC[C@H]2C(=O)N3CCC[C@H]3C(=O)N2[C@H]1c1ccc(Br)cc1 | -0.829
C=CCNC(=O)[C@H]1[C@@H]2C(=O)O[C@@H](c3ccccc3)[C@@H](c3ccccc3)N2[C@@H](c2ccc(O)cc2)[C@]12C(=O)Nc1ccc(C#CCNC(N)=O)cc12 | -1.11
O=C(NCc1ccccc1)[C@@]1(Cc2ccccc2)COC(c2ccc(OCCCO)cc2)=N1 | 0.46
COc1ccc(C(=O)Nc2ccc(CN3C(=O)[C@]4(O[C@H](CCn5cc(CCO)nn5)[C@@H]([Si](C)(C)c5ccc(OC)cc5)[C@@H]4C)c4ccccc43)cc2)cc1 | 1.46
O=C1C2C=CC(C(O)c3ccccc3)N(n3cnnc3)C2C(=O)N1Cc1ccccc1 (configuration not stated) | 0.729
O=C1c2ccccc2[C@](Cc2ccccc2I)(C(=O)NCC(F)(F)F)[C@H](c2ccc(CO)cc2)N1Cc1ccccc1C(F)(F)F | 0.902
COCCCNC(=O)[C@@]1(Sc2ccc(C)cc2)CC(=O)N(Cc2cc(C(F)(F)F)cc(C(F)(F)F)c2)[C@@H]1c1ccc(CO)cc1I | -1.43

Structure (SMILES) | composite z-score
CC1CC/C=C\[C@H]2OC34C=CCN(Cn5nnc6ccccc65)C(=O)[C@H]3N(C(C)CO)C(=O)[C@@H]4C2C(=O)O1 (some centres not stated) | -0.64
COCCOC(=O)N1C(=O)[C@@]2(c3cc(C#CCNC(N)=O)ccc31)[C@H](C(=O)N1CCCCCCC1)[C@H]1C(=O)O[C@H](c3ccccc3)[C@H](c3ccccc3)N1[C@@H]2c1ccccc1OCCO | 1.38
CO[C@H]1COC(=O)CC=C[C@H](C)[C@@H](OC)COC(=O)CC=C[C@@H]1C | -0.209
C=CCNC(=O)[C@H]1[C@@H]2C(=O)O[C@@H](c3ccccc3)[C@@H](c3ccccc3)N2[C@@H](c2ccccc2OCCO)[C@]12C(=O)N(C(=O)OCCOC)c1ccc(C#CCC(C(=O)OC)C(=O)OC)cc12 | 1.34
CCc1cccc(NC(=O)O[C@H]2[C@H](OC(=O)Nc3ccccc3)[C@@H](OC(=O)Nc3ccccc3)[C@@H](OC)O[C@@H]2CO)c1 | 1.08
O=C1O[C@@H](c2ccccc2)[C@@H](c2ccccc2)N2[C@@H](c3ccccc3OCCO)[C@]3(C(=O)Nc4ccc(C#CC5=CCCCC5)cc43)[C@@H](C(=O)O)[C@H]12 | 1.44
O=C1C[C@@](C(=O)NCCN2CCOCC2)(c2ccc([N+](=O)[O-])cc2)[C@@H](c2ccc(CO)cc2)N1C1CCCCC1 | 0.576
C[C@H]1NC(=O)[C@@H](C)NC(=O)[C@@]23C(=O)N[C@@H](Cc4ccccc4)C2[C@H](C)[C@@]2(C)O[C@H]2C3/C=C/C/C=C\CNC1=O (some centres not stated) | -0.269
CCC#CCN(Cc1ccccc1Br)[C@H](/C=C/c1ccccc1)[C@@H](O)Cc1ccccc1 | -1.52
C=C(COC)/C(=C/C[C@@H](OC(C)=O)c1cccc(OCCO)c1)c1cc(C(=O)OC)ccc1OC | -0.0821
O=C/C=C/c1ccccc1Cl | -0.221
Cc1ccc(S(=O)(=O)c2cc3oc2CC[C@@H](CO)NC(=O)N(C)Cc2cn(nn2)C[C@H](Cc2ccccc2)NC3=O)cc1 | -0.881
O=C1O[C@H](c2ccccc2)[C@H](c2ccccc2)N2[C@H]1[C@@H](C(=O)Nc1nc3ccccc3s1)[C@]1(C(=O)Nc3ccc(C#CC4=CCCCC4)cc31)[C@H]2c1ccccc1OCCO | 1.16
C=CCC1=C[C@H]2[C@H]([C@@H]3C=C[C@]2(CC=C)C(=O)[C@]32CO2)[C@@]2(CO2)C1=O | 0.333
CC(C)N1CC=CC23O[C@@H]4/C=C\CCCOC(=O)C4[C@H]2C(=O)N(CCO)[C@@H]3C1=O (some centres not stated) | -0.933
C=CCC(OC(C)=O)[C@@H]1[C@@H](N(Cc2cc3ccccc3o2)C(=O)Cc2ccc(F)cc2)c2cc(OCCCO)ccc2N1C(=O)c1ccc(-c2ccccc2)cc1 (some centres not stated) | -0.079
C=CCc1cccc([C@H]2N[C@H](C(=O)O)CC[C@@H]2C)c1 | -0.441
CCOC(=O)C[C@H]1[C@H](OC(=O)Cc2ccc3c(c2)OCO3)[C@@H](NC(=O)c2ccc3ccccc3c2)c2cc(OCCCO)ccc2N1C(=O)Cc1ccc(OC)cc1 | 0.947
